# Screening data from PubChem.
# An excerpt weighted towards active compounds, which were near 1.1% of everything screened.
# STK33 inh – blocks human STK33 kinase activity. ADP-Glo luminescence, MBP substrate. Q9BYT3. inhibition, % at 12.5 µM. hit rate 0.44% among 27,000. AID 2322; in the data active = inhibition above about 20%
# Target sequence (Q9BYT3 whole entry, looked up): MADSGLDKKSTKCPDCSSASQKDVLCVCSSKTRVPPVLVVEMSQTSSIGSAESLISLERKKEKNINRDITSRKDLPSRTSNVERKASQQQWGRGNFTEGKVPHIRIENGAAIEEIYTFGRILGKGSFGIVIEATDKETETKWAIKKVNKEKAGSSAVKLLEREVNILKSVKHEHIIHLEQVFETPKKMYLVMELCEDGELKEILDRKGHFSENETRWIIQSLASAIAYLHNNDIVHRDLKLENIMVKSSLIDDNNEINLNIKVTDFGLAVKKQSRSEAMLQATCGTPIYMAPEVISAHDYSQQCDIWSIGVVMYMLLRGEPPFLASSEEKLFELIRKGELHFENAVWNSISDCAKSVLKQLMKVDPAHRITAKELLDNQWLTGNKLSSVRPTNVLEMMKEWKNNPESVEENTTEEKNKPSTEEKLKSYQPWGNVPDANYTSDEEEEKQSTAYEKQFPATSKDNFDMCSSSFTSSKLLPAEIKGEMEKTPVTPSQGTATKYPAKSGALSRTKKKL
# ID4 SMM – ID4 (human) binding | P47928 | small molecule microarray, Flag-ID4 binding, fluorescence F/B | calls only | hit rate 1.2% among 31,000 | AID 624137; call rule not given here;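 note: a binder raises fluorescence above local background on the spot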
# Starred values were filed as active, the others as inactive; i = inactive; · = no result shown; + = active, no number.
SMILES,STK33 inh,ID4 SMM
O=C(COc1ccccc1)NC(=S)Nc1cccc(NC(=O)c2ccccc2Cl)c1,4,i
Cc1coc(C)c1C(=O)CC1(O)C(=O)N(CCCC#N)c2ccccc21 (configuration not stated),5,i
COc1ccc(NC(=O)C23CC4CC(C2)CC(C(=O)Nc2ccc(OC)cc2OC)(C4)C3)c(OC)c1,-2,i
CNC[C@@H]1Oc2ccc(NS(=O)(=O)c3cccs3)cc2C(=O)N([C@@H](C)CO)C[C@H]1C,1,·
NC(=O)c1c(NC(=O)COc2cccc(C(F)(F)F)c2)sc2c1CCC2,10,i
O=c1c(O)c(-c2cc(O)c(O)c(O)c2)oc2cc(O)cc(O)c12,36*,i
COc1cc2oc(-c3ccc(O)cc3)cc(=O)c2c(O)c1OC,60*,i
CC(C)(C)c1ccc(C(=O)Nc2cccc(NC(=O)COc3ccccc3Cl)c2)cc1,4,i
CCCCc1c(-c2ccc(OC)cc2)[nH]c2nccnc12,17,i
CC(Oc1ccc(-c2ccccc2)cc1)C(=O)Nc1ccccc1[N+](=O)[O-] (configuration not stated),-1,i
C[C@@H]1CN([C@@H](C)CO)C(=O)c2cc(-c3ccccc3)cnc2O[C@H]1CN(C)C(=O)c1ccccn1,·,i
O=[N+]([O-])c1ccccc1CN1CCN(CCO)CC1,2,+
Cc1cc(Br)ccc1NC(=O)CSc1nnc(-c2ccccc2O)n1-c1ccccc1,1,i
O=C(O)CSc1c[nH]c2ccccc12,-3,i
O=C(C[C@H]1C=C[C@@H](NC(=O)CN2CCOCC2)[C@@H](CO)O1)NCc1cccc(F)c1,·,i
O=C1C(=O)N(CCCn2ccnc2)C(c2ccc(Cl)cc2)C1C(=O)c1cccs1 (configuration not stated),-4,i
COc1cc(NC(=O)C(C)Oc2ccc(Cl)cc2Cl)c(C(=O)O)cc1OC (configuration not stated),-1,i
Cc1ccc(S(=O)(=O)N[C@@H](Cc2ccccc2)C(=O)CCl)cc1,8,·
O=C(Cn1ccc([N+](=O)[O-])n1)N1CCOCC1,1,i
C[C@@H]1CCCCO[C@@H](CN(C)S(=O)(=O)c2cccs2)[C@@H](C)CN([C@@H](C)CO)C(=O)c2cc(NC(=O)CCCN(C)C)ccc2O1,·,+
Nc1cccc(-c2cc3c(Oc4cccc(O)c4)ncnc3[nH]2)c1,69*,·
CCCn1c(SCC(=O)N2CCOCC2)nnc1-c1ccncc1,1,i
C[C@@H]1CN([C@@H](C)CO)S(=O)(=O)c2ccc(C3=CCCC3)cc2O[C@@H]1CN(C)Cc1cccc(C(=O)O)c1,·,+
C[C@@H]1CN([C@@H](C)CO)C(=O)CCCn2nncc2CO[C@@H]1CN(C)C(=O)Nc1ccccc1F,0,i
O=C(O)CCCCCCC(=O)Nc1ccc(C2OC(CSc3ccncc3)CC(c3ccccc3)O2)cc1 (configuration not stated),·,+
SMILES,STK33 inh,ID4 SMM
N#CCCCN1C(=O)C(O)(CC(=O)c2ccc(Br)s2)c2ccccc21 (configuration not stated),-2,+
C[C@H]1CN([C@@H](C)CO)C(=O)c2cccc(NS(=O)(=O)c3cccs3)c2O[C@H]1CN(C)C(=O)NC1CCCCC1,·,i
COc1ccc(NC(=O)CCSc2ccc([N+](=O)[O-])cc2)cc1,-5,i
C[C@H](CO)N1C[C@H](C)[C@H](CN(C)Cc2cccc(C(=O)O)c2)Oc2cc(C3=CCCC3)ccc2S1(=O)=O,·,i
Cc1ccnc(SCC(=O)Nc2oc(-c3ccccc3)c(-c3ccccc3)c2C#N)n1,-6,i
O=C1O[C@H](c2ccccc2)[C@H](c2ccccc2)N2[C@H]1[C@@H](C(=O)N1CCN(c3ncccn3)CC1)[C@]1(C(=O)Nc3ccc(C#CC4=CCCCC4)cc31)[C@H]2c1ccccc1OCCO,8,i
Cc1ccc(S(=O)(=O)N[C@H](Cc2ccccc2)C(=O)CCl)cc1,0,·
COCC(=O)Nc1ccc2c(c1)[C@@H]1C[C@H](CC(=O)NC3CCCC3)O[C@@H](CO)[C@@H]1O2,·,i
COc1ccc(N2C(=O)CC(SCC(=O)Nc3ccc(C)c(C)c3)C2=O)cc1 (configuration not stated),-3,i
CC(C)n1cnc2c(NCc3ccccc3O)nc(NCCCO)nc21,6,·
O=P(CCNCc1cccnc1)(c1ccccc1)c1ccccc1,·,+
C[C@H]1CN([C@@H](C)CO)S(=O)(=O)c2ccc(-c3cccc(C(=O)N(C)C)c3)cc2O[C@@H]1CN(C)Cc1ccc2c(c1)OCO2,·,+
CNC[C@@H]1Oc2cc(C3=CCCC3)ccc2S(=O)(=O)N([C@@H](C)CO)C[C@H]1C,·,i
O=S(=O)(NCCNC/C=C/c1ccc(Br)cc1)c1cccc2cnccc12,79*,·
Cc1[nH]c(=S)[nH]c(=O)c1Cc1ccc(C(=O)O)o1,-2,+
COc1ccc2nc(NC3=NC(c4ccccc4)CC(=O)N3)nc(C)c2c1 (configuration not stated),-1,+
CCCCn1c2ccccc2c2nnc(SCCN3CCOCC3)nc21,-1,i
CCn1c2ccccc2c2nnc(SCC(N)=O)nc21,6,i
CNC[C@H]1Oc2ccc(NS(C)(=O)=O)cc2CC(=O)N([C@@H](C)CO)C[C@@H]1C,-1,+
CS(=O)(=O)N(CC(=O)Nc1ccc2ccccc2c1)c1ccc(Cl)cc1Cl,-1,i
O=S(=O)(N[C@@H]1CCCN(Cc2ccc(OCCO)cc2)C1)c1ccc(Cl)cc1,-3,+
OCCCn1c(-c2ccccc2)cn2c3ccccc3nc12,3,i
Cc1c(Cl)ccc2c(C(=O)NCCCn3cc(Br)cn3)cc(-c3ccncc3)nc12,10,i
COc1ccc(/C=C/C(=O)CC(=O)/C=C/c2cccc(O)c2OC)cc1O,123*,·
Cc1cc(NC(=O)CSc2nnnn2-c2ccccc2)ccc1Cl,-1,i
SMILES,STK33 inh,ID4 SMM
C[C@@H]1CN([C@H](C)CO)C(=O)c2cc(NC(=O)c3ccncc3)ccc2O[C@@H](C)CCCCO[C@@H]1CN(C)C(=O)Nc1cccc2ccccc12,·,+
CCN(C(=O)CSc1nc2sc(C)c(C)c2c(=O)n1-c1ccccc1)c1ccccc1,4,i
O=C(NCc1cccnc1)c1cccc(NC(=O)c2ccco2)c1,-1,+
COc1cc(O)c(C(=O)/C=C/c2ccc(OC)c(OC)c2)c(OC)c1,0,i
CS(=O)(=O)Nc1ccc(C(=O)NCc2cccnc2)cc1,0,i
C[C@H]1CN([C@@H](C)CO)C(=O)CCCn2cc(nn2)CO[C@@H]1CN(C)CC1CCCCC1,0,+
CC(C)NC(=O)Nc1ccc2c(c1)C(=O)N([C@@H](C)CO)C[C@H](C)[C@@H](CN(C)Cc1ccc(Oc3ccccc3)cc1)O2,0,·
O=C(CCN1C(=O)c2ccccc2C1=O)Nc1ccc(-c2nc3ccccc3[nH]2)cc1,7,i
O=C(NCc1ccc(F)cc1)[C@H]1C[C@H]2C(=O)NCC(=O)N2[C@H]1c1cccc(OCCO)c1,-6,i
C[C@H]1CCCCO[C@@H](CN(C)C(=O)c2ccncc2)[C@@H](C)CN([C@@H](C)CO)C(=O)c2cc(NS(=O)(=O)c3ccccc3)ccc2O1,·,+
NCCNS(=O)(=O)c1cccc2cnccc12,44*,·
